NPSR antagonist: antagonists of human neuropeptide S receptor cAMP signaling | Q6W5P4 | CHO-NPSR cells, cAMP TR-FRET, antagonist mode | Potency, µM (top dose mostly 38.3 µM), for inactives: at the highest dose activity change, negative = inhibition, usual class: inhibitors | 220,000 tested, 1% active | AID 1461; also: potency is read from the fitted curve at half-maximal effect; nearly all actives have a fitted effect of over 50% in size
Target sequence (Q6W5P4 whole entry, looked up): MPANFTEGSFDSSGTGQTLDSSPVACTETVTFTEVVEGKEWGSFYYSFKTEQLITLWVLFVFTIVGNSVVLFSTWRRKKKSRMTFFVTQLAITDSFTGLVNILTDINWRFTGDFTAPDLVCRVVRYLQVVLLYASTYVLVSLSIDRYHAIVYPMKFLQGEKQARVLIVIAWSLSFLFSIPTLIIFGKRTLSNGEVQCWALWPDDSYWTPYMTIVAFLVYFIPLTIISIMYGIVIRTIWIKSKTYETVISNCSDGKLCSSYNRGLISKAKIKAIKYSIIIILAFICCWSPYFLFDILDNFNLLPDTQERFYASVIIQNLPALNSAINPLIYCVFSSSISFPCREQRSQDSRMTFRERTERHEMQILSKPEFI
PNC inhibitor: inhibitors of perinucleolar compartment assembly | PC3M PTB-GFP, PNC prevalence imaging, 16 h; active compounds read low | activity change (PNC), negative = inhibition, % at 10 µM | 140,000 tested, 3.1% active;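 active = readout at or below -70, meaning at least 70% loss of cells showing the perinucleolar compartment, a nuclear body marking cancer cells; inconclusive = readout between -30 and a set limit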;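 also: plate controls were DMSO wells for no effect and camptothecin positive control wells for full effect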
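Read-out is percentage of cells bearing a perinucleolar compartment, from automated 20x imaging of fixed, Hoechst-stained PC3M PTB-GFP cells. Cells were seeded 4 h, then exposed 16 h to compound (23 nl of library stock) in duplicate plates.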
KDM4E inh: JMJD2E (human) inhibition; AID 2147; 230,000 tested, 1.6% active; Potency, µM (highest dose often 57.1 µM), for inactives: at the highest dose activity change, negative = inhibition, hits mostly inhibitors; JMJD2E catalytic domain, FDH-coupled NADH fluorescence (FDH is formaldehyde dehydrogenase);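 also: potency is read from the fitted curve at half-maximal effect; 0% = wells with enzyme and -100% = buffer wells without enzyme; nearly all actives have a fitted effect of over 50% in size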
Target sequence (B2RXH2 1-337 limits assumed): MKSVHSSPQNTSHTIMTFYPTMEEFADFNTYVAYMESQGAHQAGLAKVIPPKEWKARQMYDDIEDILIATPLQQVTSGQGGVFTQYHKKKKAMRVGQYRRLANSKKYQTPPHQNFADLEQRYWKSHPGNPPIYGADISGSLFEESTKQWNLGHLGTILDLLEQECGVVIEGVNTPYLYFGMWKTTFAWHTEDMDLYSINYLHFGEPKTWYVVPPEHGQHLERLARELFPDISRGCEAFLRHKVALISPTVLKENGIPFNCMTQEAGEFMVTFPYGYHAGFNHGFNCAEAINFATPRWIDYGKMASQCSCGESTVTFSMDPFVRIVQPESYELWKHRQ
Tau fibril ThT: tau fibrillization inhibition (ThT binding); P10636; recombinant tau K18 P301L, heparin-induced fibrillization, ThT fluorescence; Potency, µM (series often up to 57.4 µM), without a hit: top-dose activity, negative = inhibition, hits mostly inhibitors; 270,000 tested, 2.1% active; also: potency is read from the fitted curve at half-maximal effect; nearly all actives have a fitted effect of over 55% in size
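K18 P301L tau (15 uM + 0.24 uM Alexa 594-tagged), heparin 20 uM, NaOAc pH 7, 6 h 37 C; ThT 30 uM, 1 h RT, ex 450/em 510 nm.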
Tau FP inhib: tau fibrillization inhibition (FP). P10636. K18 P301L tau heparin fibrillization, Alexa594 FP, 6 h. Potency, µM (top dose mostly 57.7 µM), without a hit: at the top dose activity, negative = inhibition, hits mostly inhibitors. 280,000 tested, 0.39% active. AID 1468; also: potency is read from the fitted curve at half-maximal effect; nearly all actives have a fitted effect of over 55% in size
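Read-out: fluorescence polarization of Alexa 594-labeled tau (0.24 uM), 555 nm excitation, 632 nm emission. Mixtures held 15 uM unlabeled K18 P301L, compound and 20 uM heparin, pH 7 acetate buffer, incubated 6 hr at 37 C.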
Tau fluor cs: counter-screen for tau fibril formation inhibitors; tau K18 P301L (four-repeat tau fragment) Alexa594 fluorescence, heparin fibrillization; AID 1463; 280,000 tested, 0.93% active; Potency, µM (highest dose often 57.7 µM), without a hit: at the top dose activity change, negative = decrease; also: potency is read from the fitted curve at half-maximal effect; nearly all actives have a fitted effect of over 55% in size
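Human K18 P301L tau (15 uM unlabeled plus 0.24 uM Alexa 594-labeled, final) in 100 mM sodium acetate pH 7 was mixed with compound and 20 uM heparin and incubated 6 hr at 37 C.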
Numbers without * were called inactive; [ ] = another dose, or the depositor's remark. The list is not random: actives were taken first. Their share in the collection is about 5.1%. Unless noted, calls follow the shape of the dose curve; as a rule, active = well fitted curve in the direction sought with a large enough effect; inconclusive = small, poorly fitted or top-dose-only effect, or another doubt; inactive = no such curve, though single readings can be large; an effect the other way counts as inactive or inconclusive. Unless noted, % is scaled to controls: 0 for no effect and ±100 for the full control effect.

How did Cc1ccccc1N1C(S)=C(C#N)C(=O)NC1c1ccco1 (stereo not given) do in these assays?
NPSR antagonist: -25%; KDM4E inh: -29%; Tau fibril ThT: 25µM*; Tau FP inhib: inconclusive; Tau fluor cs: -22%

How did O=C(CNC(=O)c1ccc2c(c1)OCCO2)N/N=C/c1ccc(O)cc1O do in these assays?
NPSR antagonist: 11%; PNC inhibitor: -5; KDM4E inh: 13µM*; Tau fibril ThT: -9%; Tau FP inhib: -12%; Tau fluor cs: -14%

Results for CCC(C(=O)OCC(=O)Nc1ccc(C(N)=O)cc1)c1ccccc1 (stereo not given) ?
NPSR antagonist: 2%; KDM4E inh: 11%; Tau fibril ThT: -7%; Tau FP inhib: 2%; Tau fluor cs: -12%

How did COc1ccc(NC(=O)c2cc(-c3ccco3)nc3ccccc23)cc1S(=O)(=O)N1CCOCC1 do in these assays?
NPSR antagonist: 14%; KDM4E inh: inconclusive; Tau fibril ThT: inconclusive; Tau FP inhib: -5%; Tau fluor cs: inconclusive

What do the screens show for `CCC(=O)C1=C(c2ccc(F)cc2)N(C(=O)CC)n2c(nnc2-c2ccc(OC)cc2)S1`?
Tau fibril ThT: inconclusive; Tau FP inhib: inconclusive; Tau fluor cs: -20%

How did Cc1[nH]c2ccccc2c1/C=N/Nc1ccc([N+](=O)[O-])cc1 do in these assays?
NPSR antagonist: -20%[46.1 µM]; PNC inhibitor: -16; KDM4E inh: 0%; Tau fibril ThT: 0%; Tau FP inhib: 4%; Tau fluor cs: -1%

Results for Cc1cccc(N=N/C(=C\O)C(=O)c2cccs2)c1 ?
NPSR antagonist: inconclusive; KDM4E inh: -2%; Tau fibril ThT: 28µM*; Tau FP inhib: -7%; Tau fluor cs: -17%

What do the screens show for `COc1ccc(-c2nc3ccccc3o2)cc1NC(=O)c1ccc(-c2cccc(Cl)c2C)o1`?
Tau fibril ThT: inconclusive; Tau FP inhib: 3%; Tau fluor cs: -19%

Results for Nc1ccccc1SCC(=O)Nc1nccs1 ?
NPSR antagonist: -12%; KDM4E inh: -3%; Tau fibril ThT: -3%; Tau FP inhib: 3%; Tau fluor cs: 0%

What do the screens show for `Cc1ccc(NC2=C/C(=N\S(=O)(=O)c3cccs3)c3ccccc3C2=O)c(C)c1`?
NPSR antagonist: 4µM*; PNC inhibitor: -22; KDM4E inh: -2%; Tau fibril ThT: inconclusive; Tau FP inhib: 2%; Tau fluor cs: inconclusive

What do the screens show for `CCOc1ccc(/C=C2\SC(=S)N(N3C(=O)C4CC4C3=O)C2=O)cc1` (stereo not given)?
NPSR antagonist: -11%; KDM4E inh: -11%; Tau fibril ThT: inconclusive; Tau FP inhib: 2%; Tau fluor cs: -13%

How did C=C(C)COc1ccc(-c2[nH]ncc2-c2ccccc2OC)c(O)c1 do in these assays?
NPSR antagonist: inconclusive; PNC inhibitor: -27; KDM4E inh: -9%; Tau fibril ThT: inconclusive; Tau FP inhib: -5%; Tau fluor cs: 16µM*[quencher]

How did COc1ccc(-c2nc3scc(CCNS(=O)(=O)c4cccc(C(C)=O)c4)n3n2)cc1 do in these assays?
Tau fibril ThT: -5%; Tau FP inhib: -10%; Tau fluor cs: -15%

What do the screens show for `CN(Cc1ccc(F)cc1)S(=O)(=O)c1nnc(NC(=O)c2ccccc2Cl)s1`?
Tau fibril ThT: 11%; Tau FP inhib: 6%; Tau fluor cs: -8%

Results for COc1ccc(N2CCN(CC(O)COC(C)(C)C)CC2)cc1 (stereo not given) ?
NPSR antagonist: 14%; KDM4E inh: 25µM*; Tau fibril ThT: 4%; Tau FP inhib: 10%; Tau fluor cs: 0%

Results for COC(=O)Nc1ccc(Oc2ccccc2)cc1 ?
NPSR antagonist: -2%[46.1 µM]; PNC inhibitor: -93*; KDM4E inh: -3%; Tau fibril ThT: -17%; Tau FP inhib: 2%; Tau fluor cs: -7%

How did CC1(C)NC(=O)N(CC(O)CN2CCCCC2)C1=O (stereo not given) do in these assays?
NPSR antagonist: 10%[46.1 µM]; PNC inhibitor: -94*; KDM4E inh: -2%; Tau fibril ThT: 11%; Tau FP inhib: 2%; Tau fluor cs: 6%

What do the screens show for `O=c1cc(-c2c(F)c(F)c(F)c(F)c2F)oc2c(F)c(F)c(F)c(F)c12`?
NPSR antagonist: 3.2µM*; PNC inhibitor: -12; KDM4E inh: 1%; Tau fibril ThT: 14µM*; Tau FP inhib: inconclusive; Tau fluor cs: inconclusive

Results for Cn1cnnc1SCC(=O)c1ccc(O)c(O)c1 ?
NPSR antagonist: -3%; KDM4E inh: 10µM*; Tau fibril ThT: -2%; Tau FP inhib: -2%; Tau fluor cs: 1%

What do the screens show for `COc1ccc(C(Nc2cc(C)ccn2)c2ccc3ccc(C)nc3c2O)cc1` (stereo not given)?
NPSR antagonist: -15%; KDM4E inh: inconclusive; Tau FP inhib: -13%; Tau fluor cs: inconclusive

What do the screens show for `Cc1nc(Nc2nc(CSc3nc4ccccc4[nH]3)cc(=O)[nH]2)nc2ccccc12`?
NPSR antagonist: -5%; PNC inhibitor: -97*; KDM4E inh: 6%; Tau fibril ThT: inconclusive; Tau FP inhib: -10%; Tau fluor cs: -21%

What do the screens show for `C/C(=N\NC(=O)C(N)=O)c1ccc(Br)cc1`?
NPSR antagonist: 13%; PNC inhibitor: -2; KDM4E inh: 8%; Tau fibril ThT: inconclusive; Tau FP inhib: -3%; Tau fluor cs: -1%

Results for C(=N\Nc1nc(N2CCCCCC2)nc(N2CCCCCC2)n1)/c1ccccc1 ?
NPSR antagonist: -41%; KDM4E inh: -8%; Tau fibril ThT: -11%; Tau FP inhib: -2%; Tau fluor cs: -14%

How did O=[N+]([O-])c1ccc(N2CCN(S(=O)(=O)c3ccccc3)CC2)cc1NCCN1CCOCC1 do in these assays?
NPSR antagonist: -19%[46.1 µM]; PNC inhibitor: 17; KDM4E inh: 5%; Tau fibril ThT: inconclusive; Tau FP inhib: 8%; Tau fluor cs: -19%

Results for CN(C)CCNc1nc2sc3c(c2c(=O)n1CCc1ccccc1)CCCCC3 ?
NPSR antagonist: inconclusive; KDM4E inh: -10%; Tau fibril ThT: inconclusive; Tau FP inhib: inconclusive; Tau fluor cs: 13µM*[quencher]

What do the screens show for `CCOC(=O)/C(=C\c1cccnc1)C(=O)c1cc(C(C)=O)c(Nc2ccccc2)s1`?
NPSR antagonist: 3.2µM*; PNC inhibitor: -111*; KDM4E inh: 0%; Tau fibril ThT: inconclusive; Tau FP inhib: inconclusive; Tau fluor cs: -15%

What do the screens show for `COC(=O)CSc1nnc(CNC(=O)c2ccccc2OC)n1C`?
NPSR antagonist: -6%[46.1 µM]; PNC inhibitor: -88*; KDM4E inh: 11%; Tau fibril ThT: -2%; Tau FP inhib: 2%; Tau fluor cs: 0%

How did C[n+]1ccc(/C=C/c2ccccc2O)c2ccccc21 do in these assays?
NPSR antagonist: 13µM*; KDM4E inh: -19%; Tau fibril ThT: inconclusive; Tau FP inhib: -5%; Tau fluor cs: -14%
